Results on five compounds are retold here after PubChem BioAssay.

The nature of experiment [1]: compounds binding Alexa647 anti-His antibody – biochemical, small-molecule microarray, 635 nm fluorescence, artefact control for SMM control protein annotation, primary screen (AID 1128).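 Also: score merges feature fluorescence with signal-to-noise for each printed compound spot.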 To be noted: higher = more signal.
The subject of experiment [2] is Human papillomavirus type 1a E7 protein (residues 1-88). Nature of the experiment: HPV1a E7 small-molecule binders, primary screen, biochemical, small-molecule microarray, residues 1-88, 635 nm (AID 1129). To be noted: small-molecule microarray binding, fluorescence 635 nm; higher = more signal.
The target of experiment [3] is Focal adhesion kinase 1 (Homo sapiens) (UniProt Q05397). Nature of the experiment: PTK2 protein binding on printed compound slides – biochemical, small-molecule microarray, 635/667 nm fluorescence, BSA, DTT, primary screen (AID 1130).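 Also: composite of spot emission at 667 nm and signal to noise over triplicate slides.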 The conditions noted are these: 635 nm fluorescence, higher = more signal.
Sequence of Focal adhesion kinase 1 (Homo sapiens) (Q05397 whole entry, looked up): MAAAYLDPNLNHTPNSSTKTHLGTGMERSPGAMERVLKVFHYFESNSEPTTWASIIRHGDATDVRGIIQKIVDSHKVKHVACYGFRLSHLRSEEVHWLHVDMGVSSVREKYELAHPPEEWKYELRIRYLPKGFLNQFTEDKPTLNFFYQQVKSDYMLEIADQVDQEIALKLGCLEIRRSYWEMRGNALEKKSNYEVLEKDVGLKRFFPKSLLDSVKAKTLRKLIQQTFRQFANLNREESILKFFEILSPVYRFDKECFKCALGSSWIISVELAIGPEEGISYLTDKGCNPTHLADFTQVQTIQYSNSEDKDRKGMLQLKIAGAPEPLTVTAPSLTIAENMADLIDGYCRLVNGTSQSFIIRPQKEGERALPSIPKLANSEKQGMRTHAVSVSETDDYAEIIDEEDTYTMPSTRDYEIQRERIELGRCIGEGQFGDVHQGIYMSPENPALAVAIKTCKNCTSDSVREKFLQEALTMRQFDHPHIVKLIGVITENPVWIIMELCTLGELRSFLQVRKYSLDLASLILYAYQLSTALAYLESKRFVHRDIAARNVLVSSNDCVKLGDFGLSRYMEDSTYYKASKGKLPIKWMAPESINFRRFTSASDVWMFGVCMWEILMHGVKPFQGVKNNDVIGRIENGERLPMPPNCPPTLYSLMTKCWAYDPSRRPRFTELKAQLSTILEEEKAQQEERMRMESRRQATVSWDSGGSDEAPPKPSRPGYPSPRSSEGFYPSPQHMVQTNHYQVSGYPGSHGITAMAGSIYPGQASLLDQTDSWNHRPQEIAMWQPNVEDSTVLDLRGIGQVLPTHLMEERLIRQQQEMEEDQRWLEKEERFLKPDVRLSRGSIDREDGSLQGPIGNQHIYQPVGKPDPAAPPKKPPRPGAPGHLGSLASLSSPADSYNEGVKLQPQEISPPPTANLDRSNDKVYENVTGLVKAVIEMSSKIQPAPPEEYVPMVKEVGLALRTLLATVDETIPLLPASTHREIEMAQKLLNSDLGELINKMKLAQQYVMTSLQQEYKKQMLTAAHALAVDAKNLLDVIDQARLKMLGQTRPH
Experiment [4] deals with Fibrinogen (Alexa647-labelled). Nature of the experiment: Alexa647-fibrinogen binding to printed small molecules – biochemical, small-molecule microarray, 635/667 nm fluorescence, artefact control for SMM control-protein annotation, profiling panel (AID 1131).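 Also: z-score merges 667 nm fluorescence with per-spot signal-to-noise over triplicate slides.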 To be noted: fibrinogen-A647 binding fluorescence, higher = more signal.
Experiment [5] concerns the target Follistatin (Homo sapiens) (UniProt P19883). The experiment in a line: FST protein binding to printed compounds – biochemical, small-molecule microarray, 635/667 nm fluorescence, primary screen (AID 1132). The conditions noted are these: 635 nm fluorescence, higher = more signal.
Experiment [6] has as its target Fibroblast growth factor 2 (Homo sapiens) (UniProt P09038). The experiment in a line: basic fibroblast growth factor binding to printed compounds – biochemical, small-molecule microarray, 635/667 nm fluorescence, primary screen (AID 1133). The conditions noted are these: FGF2, fluorescence 635/667, higher = more signal.
A short description of experiment [7]: JC-1 mitochondrial potential readout, lung cancer cells – cell-based, A549, JC-1 fluorescence, basal, 24 h, 100 nL, profiling panel (AID 1138).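 Also: A549 lung adenocarcinoma cells under basal conditions with no added stimulus; test concentration not given here.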 To be noted: higher = more signal.
Another experiment relates to Lefty1. Nature of the experiment: Lefty1 protein binding to printed compounds – biochemical, small-molecule microarray, 635/667 nm fluorescence, primary screen (AID 1139). To be noted: fluorescence 635/667, higher = more signal.
Experiment [8] concerns wheat germ agglutinin (Triticum aestivum), Alexa647-labelled. Nature of the experiment: Alexa647-WGA lectin binding to printed small molecules – biochemical, small-molecule microarray, 635/667 nm fluorescence, artefact control for SMM control-protein annotation, profiling panel (AID 1140).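 Also: score merges 667 nm feature emission with signal to noise over triplicate slides.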 To be noted: WGA-A647 binding, 635 nm fluorescence, higher = more signal.
For experiment [9], the target named is Luciferin 4-monooxygenase (Photinus pyralis) (UniProt P08659). The experiment in a line: inhibition of purified Photinus pyralis luciferase – biochemical, luminescence, purified enzyme, 2006 set, primary screen (AID 1141).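 Also: cell-free assay with purified firefly luciferase at 100 ng per well in PBS; test concentration not given here.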 The conditions noted are these: purified firefly luciferase, SteadyGlo luminescence, 30 min; higher = more signal, called active from +8 up or from −8 down.
Sequence of Luciferin 4-monooxygenase (Photinus pyralis) (P08659 whole entry, looked up): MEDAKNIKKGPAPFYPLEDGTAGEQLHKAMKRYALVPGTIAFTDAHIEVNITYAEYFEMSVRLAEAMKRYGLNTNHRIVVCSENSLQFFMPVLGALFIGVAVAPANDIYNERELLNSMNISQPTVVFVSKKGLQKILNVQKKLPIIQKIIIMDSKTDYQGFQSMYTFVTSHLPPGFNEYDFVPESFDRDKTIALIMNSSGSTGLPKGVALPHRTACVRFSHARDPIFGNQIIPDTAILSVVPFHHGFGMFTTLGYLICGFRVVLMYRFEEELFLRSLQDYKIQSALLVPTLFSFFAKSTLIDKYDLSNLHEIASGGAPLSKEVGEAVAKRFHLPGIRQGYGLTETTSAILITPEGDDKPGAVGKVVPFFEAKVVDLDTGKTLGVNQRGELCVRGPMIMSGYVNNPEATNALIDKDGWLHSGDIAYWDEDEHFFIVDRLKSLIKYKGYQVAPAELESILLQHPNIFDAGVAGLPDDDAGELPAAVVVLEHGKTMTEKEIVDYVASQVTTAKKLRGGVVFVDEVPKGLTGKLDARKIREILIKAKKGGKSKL

The subject of experiment [10] is Wnt5a (protein binding on small-molecule microarray). The experiment in a line: small molecules binding Wnt5a protein – biophysical, small-molecule microarray, 635/667 nm fluorescence, primary screen (AID 1142).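 Also: fluorescence read at 667 nm with signal to noise per printed feature.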 The conditions noted are these: 635 nm fluorescence, higher = more signal.
The nature of experiment [11]: ATP-based viability of Huh7 replicon cells – cell-based, CellTiter-Glo luminescence, basal, 48 h, cytotoxicity control for HCV replication inhibitor project, primary screen (AID 1143).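 Also: Huh7 hepatoma cells carrying a hepatitis C replication reporter with no stimulus; test concentration not given here.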 To be noted: higher = more signal, called active from +8 up or from −8 down.
The nature of experiment [12]: Pseudomonas biofilm growth suppression – PAO1 strain, BacTiter-Glo luminescence, LB-PBS, primary screen (AID 1144). To be noted: P. aeruginosa PAO1 biofilm, 12 h, higher = more signal.
A short description of experiment [13]: basal CRE-LacZ reporter activity in PC12 – cell-based, unstimulated, primary screen (AID 1145). To be noted: no forskolin, luminescence, 4.5 h, higher = more signal, called active from +8 up or from −8 down.
Experiment [14] can be described thus: forskolin-driven CRE-LacZ activity in PC12 – cell-based, CRE-LacZ reporter, forskolin-stimulated, primary screen (AID 1146).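 Also: PC12 cells with 6xCRE LacZ reporter stimulated by forskolin 10 µM; beta-galactosidase reporter signal reflecting CREB driven transcription.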 The conditions noted are these: luminescence, 4.5 h, higher = more signal, called active from +8 up or from −8 down.
The target in experiment [15] is Streptavidin (Streptomyces avidinii) (UniProt P22629). Nature of the experiment: compounds binding control protein streptavidin – biophysical, small-molecule microarray, 635/667 nm fluorescence, artefact control for SMM compound annotation, primary screen (AID 1147).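 Also: signal reflects streptavidin binding to arrayed compounds as a control protein.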 The conditions noted are these: higher = more signal.
Sequence of Streptavidin (Streptomyces avidinii) (P22629 whole entry, looked up): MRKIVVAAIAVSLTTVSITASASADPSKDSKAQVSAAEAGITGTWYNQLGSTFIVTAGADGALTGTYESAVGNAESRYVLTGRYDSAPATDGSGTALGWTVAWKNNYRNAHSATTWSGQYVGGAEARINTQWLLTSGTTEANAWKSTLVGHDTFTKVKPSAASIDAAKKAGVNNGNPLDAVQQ
Experiment [16] in a line: probe aInhba binding on compound microarray – biochemical, small-molecule microarray, 635/667 nm fluorescence, primary screen (AID 1148).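 Also: score merges 667nm spot fluorescence with signal-to-noise for antibody binding to printed compounds.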 The conditions noted are these: higher = more signal.
Experiment [17] has as its target Torsin-1A (Homo sapiens) (UniProt O14656). The experiment in a line: TOR1A wild-type binding on microarray – cell lysate, small-molecule microarray, lysate, 635/667 nm, primary screen (AID 1149). The conditions noted are these: COS7 hTOR1A-WT lysate, 635 nm fluorescence, higher = more signal.
Experiment [18] shares this target. The experiment in a line: torsin A mutant lysate binding on microarrays – cell lysate, small-molecule microarray, COS7 lysate, 635/667 nm fluorescence, primary screen (AID 1150).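 Also: score pools 667 nm emission and signal to noise measuring lysate protein binding.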 To be noted: COS7 hTOR1A mutant lysate, 635 nm fluorescence, higher = more signal.
In experiment [19] the test system is Sonic hedgehog protein (Shh). The experiment in a line: Sonic hedgehog microarray binding compounds – biochemical, small-molecule microarray, 635/667 nm fluorescence, primary screen (AID 1151).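 Also: Shh protein binding to compounds spotted on small-molecule microarray slides; score combines spot fluorescence intensity with signal-to-noise across triplicate slides.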 To be noted: 635 nm fluorescence, higher = more signal.

Active and inactive are the calls of the source. Unless noted, no rule for the calls is given here.

Sequence of Torsin-1A (Homo sapiens) (O14656 whole entry, looked up): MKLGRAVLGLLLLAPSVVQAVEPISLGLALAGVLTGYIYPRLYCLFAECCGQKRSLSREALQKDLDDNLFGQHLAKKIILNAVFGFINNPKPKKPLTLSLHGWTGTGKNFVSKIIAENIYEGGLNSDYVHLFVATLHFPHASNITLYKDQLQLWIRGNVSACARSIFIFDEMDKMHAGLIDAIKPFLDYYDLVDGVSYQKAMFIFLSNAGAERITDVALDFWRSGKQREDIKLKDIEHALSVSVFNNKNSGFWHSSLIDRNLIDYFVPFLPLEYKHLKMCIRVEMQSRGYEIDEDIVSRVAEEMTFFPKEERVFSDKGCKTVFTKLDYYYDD
Sequence of Fibroblast growth factor 2 (Homo sapiens) (P09038 whole entry, looked up): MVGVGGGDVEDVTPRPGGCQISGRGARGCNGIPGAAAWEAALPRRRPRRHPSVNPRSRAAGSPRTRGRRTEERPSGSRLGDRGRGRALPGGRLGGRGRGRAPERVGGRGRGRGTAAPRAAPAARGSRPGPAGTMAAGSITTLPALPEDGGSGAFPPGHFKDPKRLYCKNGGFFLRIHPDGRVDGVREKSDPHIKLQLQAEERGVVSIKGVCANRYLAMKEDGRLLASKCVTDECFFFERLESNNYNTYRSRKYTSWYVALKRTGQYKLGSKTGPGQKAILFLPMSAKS
Sequence of Follistatin (Homo sapiens) (P19883 whole entry, looked up): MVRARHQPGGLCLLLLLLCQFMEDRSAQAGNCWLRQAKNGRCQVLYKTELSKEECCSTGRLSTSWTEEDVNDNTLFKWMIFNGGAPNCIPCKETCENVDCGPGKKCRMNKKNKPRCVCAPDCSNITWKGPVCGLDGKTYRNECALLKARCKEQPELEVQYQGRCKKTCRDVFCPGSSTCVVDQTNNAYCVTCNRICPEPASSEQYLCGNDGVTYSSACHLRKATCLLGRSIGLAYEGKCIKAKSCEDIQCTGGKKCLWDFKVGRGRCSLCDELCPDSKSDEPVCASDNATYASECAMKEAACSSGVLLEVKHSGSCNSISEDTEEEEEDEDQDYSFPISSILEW

With `O=C(O)[C@H]1C[C@H]2C(=O)N[C@@H](Cc3ccccc3)C(=O)N2[C@H]1c1cccc(OCCO)c1`, the composite z-score in [1] is 1.7; in experiment [2] it was -0.0006; in [3], -0.167; in experiment [4], 0.472; in experiment [5], 1.43; in experiment [6] it was 1.44. Besides, the composite z-score with Lefty1 came out at 1.33; in experiment [8], 0.568; in [10], 0.223; in [15] it was 0.105; in [16] it was 0.0663; in the experiment with Torsin-1A (Homo sapiens) [17], 1.42. The results for the composite z-score (with Torsin-1A (Homo sapiens) [18]; in experiment [19]) were 1.71 and 1.9, respectively. In addition, the z-score in experiment [7] is 0.706; in experiment [9], -0.832 (inactive); in experiment [11], -0.6 (inactive); in experiment [12] it was 0.28 (inactive); in [13] it was 1.23 (inactive); in [14], -0.178 (inactive).
For `COCCOC(=O)N1C(=O)[C@@]2(c3cc(C#CCCO)ccc31)[C@H](c1ccccc1OCCO)N1[C@H](c3ccccc3)[C@H](c3ccccc3)OC(=O)[C@H]1[C@@H]2C(=O)N1CCCCCCC1`, the composite z-score in experiment [1] was determined as 1.35; in experiment [2], 1.17; in experiment [3], 0.624; in [4], 0.857; in [5] it was 1.39; in experiment [6] it was 1.58. Moreover, the composite z-score in the experiment with Lefty1 worked out at 1.65; in experiment [8], 1.14; in experiment [10] it was 0.405; in [15], 1.31; in [16] it was 1.45; in the experiment with Torsin-1A (Homo sapiens) [17], 1.22. The composite z-score with Torsin-1A (Homo sapiens) [18] was found to be 0.34; in [19], 1.97. The z-score in [7] is -0.383; in experiment [9] it was -0.0558 (inactive); in experiment [11], -3.64 (inactive); in experiment [12] it was -1.29 (inactive); in experiment [13] it was -1.15 (inactive); in experiment [14], 0.481 (inactive).
In the case of `COC(=O)[C@@]1(Cc2ccc(OC)cc2)[C@H]2c3cc(C(=O)N4CCCC4)n(Cc4ccc(S(C)(=O)=O)cc4)c3C[C@H]2CN1C(=O)c1ccccc1`, the composite z-score in experiment [1] was 0.486; in experiment [2], 1.26; in [3], 0.721; in [4] it was 0.996; in [5] it was 0.0078; in experiment [6] it was -0.184. The composite z-score was -0.0956 in the experiment on Lefty1; 0.479 in experiment [8]; 0.21 in [10]; 1.73 in experiment [15]; 0.102 in [16]; 0.272 with Torsin-1A (Homo sapiens) [17]. Besides, the figures for the composite z-score (with Torsin-1A (Homo sapiens) [18]; in experiment [19]) were 0.422 and -1.12, respectively. The z-score was 1.26 in experiment [7]; 0.922 (inactive) in experiment [9]; -0.86 (inactive) in [11]; -0.0122 (inactive) in [12]; -0.185 (inactive) in experiment [13]; -0.755 (inactive) in experiment [14].
For the compound `CO[C@H]1O[C@H](CO)[C@@H](OC(=O)Nc2ccc(C#N)cc2)[C@@H]2OC(=O)[C@H](Cc3cccc(Br)c3)C/C=C/C[C@@H](Cc3cccc(Br)c3)C(=O)O[C@@H]12`, the composite z-score is 1.26 in experiment [1]; 0.776 in experiment [2]; -0.611 in [3]; 0.448 in experiment [4]; 1.2 in experiment [5]; 0.707 in [6]. For the same compound, the composite z-score in the experiment on Lefty1 was 1.13; in experiment [8], 0.655; in [10], 0.563; in experiment [15], 0.336; in experiment [16] it was -0.0327; with Torsin-1A (Homo sapiens) [17], 0.185. Moreover, the composite z-score in the experiment with Torsin-1A (Homo sapiens) [18] was -0.163; in experiment [19], 1.34. In addition, the z-score in experiment [7] is 1.39; in experiment [9], 0.782 (inactive); in [11] it was -3.82 (inactive); in [12] it was -1.36 (inactive); in [13], -0.602 (inactive); in experiment [14] it was -0.404 (inactive).
As to `CCOC(=O)C1=C[C@@H](C(C)(C)C)N(S(=O)(=O)c2ccc(C)cc2)[C@H]1c1cccc(Cl)c1`, the composite z-score came out at 1.07 in experiment [1]; 1.22 in experiment [2]; 2.77 in experiment [3]; 0.862 in experiment [4]; 0.677 in experiment [5]; 0.556 in experiment [6]. Besides, the composite z-score came out at 1.26 in the experiment with Lefty1; 1.01 in experiment [8]; 0.37 in [10]; 1.37 in [15]; 0.18 in experiment [16]; 0.224 with Torsin-1A (Homo sapiens) [17]. Also, the composite z-score was 0.695 in the experiment with Torsin-1A (Homo sapiens) [18] and 0.163 in [19]. For the same compound, the z-score in experiment [7] is 2.42; in experiment [9], 1.24 (inactive); in experiment [11], -4.84 (inactive); in experiment [12], 1.52 (inactive); in experiment [13], 0.0798 (inactive); in experiment [14] it was -0.651 (inactive).
